Measured values taken from PubChem BioAssay (Tox21).
Records with an inconclusive call do not appear. A call without a number means that no potency is given here. Active and inactive are the calls of the source. Calls come from the whole dose curve.

Experiment: qHTS assay for small molecule disruptors of the mitochondrial membrane potential - cell viability (AID 720634);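 note: human HepG2 liver cancer cells; nearly all actives have a fitted effect of over 20% in size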
Settings: HepG2 viability, ATP luminescence (CellTiter-Glo), 1 h; series mostly up to 83.2 µM
Source text: U.S. Tox21 Program National Center for Advancing Translational Sciences [NCATS] NIH Chemical Genomics Center [NCGC] U.S. Environmental Protection Agency [EPA] National Institutes of Environmental Health Sciences [NIEHS] National Toxicology Program [NTP] U.S. Food and Drug Administration [FDA] Tox21 Assay Overview: Mitochondrial membrane potential (MMP), one of the parameters for mitochondrial function, is generated by mitochondrial electron transport chain that creates an electrochemical gradient by a series of redox reactions. This gradient drives the synthesis of ATP, a crucial molecule for various cellular processes. Measuring MMP in living cells is commonly used to assess the effect of chemicals on mitochondrial function; decreases in MMP can be detected using lipophilic cationic fluorescent dyes. […] The dye accumulates in the mitochondria of healthy cells as aggregates, with red fluorescence. The mitochondrial potential decreases and the dye could not accumulate in the mitochondria and remains in the cytoplasm in monomers, with green fluorescence. In addition to the mitochondrial potential assay, these cells were also used to test the cytotoxicity by determining the cell viability in the culture based on the quantitation of ATP present. The cytotoxicity was measured in the same assay well of MMP assay.
Tox21 Assay Protocol Summary: 2,000 HepG2 cells in 5 uL/well were dispensed into black, clear-bottom 1536-well plates using a Multidrop Combi (Thermo Scientific) dispenser. The assay plates were incubated for an overnight at 37 C to allow cells to attach to the wells, followed by the transfer of 23 nL compound or DMSO vehicle by a pin tool (Kalypsys). The plates were incubated for 1 hr at 37 C and 5% CO2, followed by the addition of 5 uL of 2X m-MPI dye into each well using Flying Reagent Dispenser (Aurora Discovery) and then CellTiter-Glo reagent was added at 4 uL/well and incubated 30 min at room temperature. Then luminescence intensity was quantified on a ViewLux CCD-based plate reader.
In the case of `Brc1cc(Br)c(Oc2cc(Br)c(Br)cc2Br)cc1Br`, the Potency is reported as “inactive”.
For `Cc1[nH]cnc1CN1CCc2c(c3ccccc3n2C)C1=O`, the Potency was “inactive”.
With `CN1CCCC(n2nc(Cc3ccc(Cl)cc3)c3ccccc3c2=O)CC1` (stereo not given) the Potency was “inactive”.
In the case of `Cc1ccc(C(C)(C)O)cc1`, the Potency is reported as “inactive”.
For `FC(F)(F)c1ccccc1Cl`, the Potency was “inactive”.
In the case of `CCCCCCCCCCC(=O)O`, the Potency is reported as “inactive”.
In the case of `O=C(O)CCCCCCCCCCCBr`, the Potency is reported as “inactive”.
With `CC(C)=CCC1C(=O)N(c2ccccc2)N(c2ccccc2)C1=O` the Potency was “inactive”.
In the case of `CC(C)C=O`, the Potency is reported as “inactive”.
For `c1ccc(C[n+]2cccc3ccccc32)cc1`, the Potency was “inactive”.
For `C=C(C)C(=O)OCCCCCCCCCCCCC`, the Potency was “inactive”.
In the case of `O=C(CCCN1CC=C(n2c(=O)[nH]c3ccccc32)CC1)c1ccc(F)cc1`, the Potency is reported as “inactive”.
In the case of `CC(C)(O)c1ccc(CNC(=O)c2cccnc2Oc2ccc3nonc3c2)cc1`, the Potency is reported as “inactive”.
For `c1csc(SSc2cccs2)c1`, the Potency was “inactive”.
With `COc1cc(Nc2c(C#N)cnc3cc(OCCCN4CCN(C)CC4)c(OC)cc23)c(Cl)cc1Cl` the Potency was “inactive”.
With `CCOC(C)=O` the Potency was “inactive”.
In the case of `C=C(C)[C@@H]1CCC2=CCC[C@@H](C)[C@]2(C)C1`, the Potency is reported as “inactive”.
In the case of `C(=C\c1ccccc1)/c1ccccc1`, the Potency is reported as “inactive”.
With `C=COCC(C)C` the Potency was “inactive”.
For `Clc1cc(Cl)nc(Cl)n1`, the Potency was “inactive”.
With `Cc1cc(C)c(N)cc1C` the Potency was “inactive”.
With `Cc1ccc(Cl)c(Nc2ccccc2C(=O)O)c1Cl` the Potency was “inactive”.
In the case of `C/C=C/C=C/C=O`, the Potency is reported as “inactive”.
With `O=C(/C=C/c1ccc(O)c(O)c1)O[C@@H]1C[C@@](OC(=O)/C=C/c2ccc(O)c(O)c2)(C(=O)O)C[C@@H](O)[C@@H]1O` the Potency was “inactive”.
For `CCOC(=O)/C=C/C(=O)OCC`, the Potency was “inactive”.
For `Oc1cccc(O)c1O`, the Potency was “inactive”.
With `O=C(O)c1ccc(OCCCOc2ccc(C(=O)O)cc2)cc1` the Potency was “inactive”.
With `COc1cc(N)c(Cl)cc1C(=O)NC1CCN(CCCOc2ccc(F)cc2)CC1OC` (stereo not given) the Potency was “inactive”.
For `Cc1cccc(O)c1N`, the Potency was “inactive”.
For `CCCCCC#CC(=O)OC`, the Potency was “inactive”.
With `Cc1cc(C)cc(N)c1` the Potency was “inactive”.
In the case of `CC(C)Nc1cccnc1N1CCN(C(=O)c2cc3cc(NS(C)(=O)=O)ccc3[nH]2)CC1`, the Potency is reported as “inactive”.
In the case of `CCCCCC[C@@H](O)C/C=C\CCCCCCCC(=O)O`, the Potency is reported as “inactive”.
With `COc1ncnc(NS(=O)(=O)c2ccc(N)cc2)c1OC` the Potency was “inactive”.
In the case of `N#CCc1ccc(Cl)cc1Cl`, the Potency is reported as “inactive”.
With `CN1CCCN=C1COC(=O)C(O)(c1ccccc1)C1CCCCC1` (stereo not given) the Potency was “inactive”.
For `C=CCc1ccccc1OCC(O)CNC(C)C` (stereo not given), the Potency was “inactive”.
For `CCCCCCCC/C=C\CCCCCCCCCCCC(=O)O`, the Potency was “inactive”.
For `O=C1C(=O)c2ccccc2C(O)=C1C1CCC(c2ccc(Cl)cc2)CC1` (stereo not given), the Potency was “inactive”.
For `Cc1cscn1`, the Potency was “inactive”.
